Results on 15 molecules are retold here after PubChem BioAssay.

Test [1] in a line: A549 cell viability effects, profiling panel, calcein-AM fluorescence, 48 h, basal (AID 1162). The conditions noted are these: higher = more signal.
A short description of test [2]: adipocyte viability effects, profiling panel, cell-based, 3T3-L1 adipocytes, calcein-AM fluorescence, 48 h, basal (AID 1163). The settings on record: 3T3-L1 adipocytes viability, higher = more signal.
The nature of test [3]: HepG2 cell viability effects, profiling panel, calcein-AM fluorescence, 48 h, basal (AID 1164). The settings on record: higher = more signal.
Test [4] can be described thus: MM1S cell viability effects, profiling panel, calcein-AM fluorescence, 48 h, basal (AID 1165).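 Further: viability of MM1S multiple myeloma cells under basal unstimulated conditions.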 The settings on record: higher = more signal.
The nature of test [5]: basal RPMI8226 viability, no added stimulus, profiling panel, cell-based, calcein-AM fluorescence, 48 h, PK04 Diversity Set (AID 1166).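 Further: cells grown under basal conditions without added stimulus.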 The settings on record: RPMI8226 myeloma viability, higher = more signal.
A short description of test [6]: basal HepG2 mitochondrial membrane potential changes, profiling panel, cell-based, JC-1 fluorescence, 24 h, 100 nL compound (AID 1167). The conditions noted are these: higher = more signal.
The nature of test [7]: basal 3T3-L1 adipocyte mitochondrial potential changes, profiling panel, cell-based, JC-1 fluorescence, 3T3-L1 adipocytes, 24 h, 100 nL compound (AID 1168). The settings on record: JC-1 mitochondrial fluorescence, higher = more signal, called active from +8 up or from −8 down.
Test [8] is described as follows: basal RPMI8226 mitochondrial membrane potential changes, profiling panel, cell-based, JC-1 fluorescence, 24 h, 100 nL compound (AID 1169). The settings on record: RPMI8226 myeloma, JC-1 mitochondrial potential fluorescence, higher = more signal.
A short description of test [9]: basal MM1S mitochondrial membrane potential changes, profiling panel, cell-based, JC-1 fluorescence, 24 h, 100 nL compound (AID 1170). The settings on record: higher = more signal.
Test [10] is described as follows: A549 lung cancer cell viability effects, profiling panel, resazurin fluorescence, 24 h, PK04 Diversity Set (AID 1171). The settings on record: higher = more signal, called active from +8 up or from −8 down. A general note: The colour change of resazurin is a common sign of viable cells or microbes.

Molecules are shown by their SMILES. Calls of active or inactive are those of the source.
Further: test concentration not given here.

As to `CCOC(=O)C[C@H]1[C@H](OC(=O)Cc2ccc3c(c2)OCO3)[C@@H](NC(=O)c2ccccc2)c2cc(OCCCO)ccc2N1C(=O)c1ccc2ccccc2n1`, the z-score in test [1] was 1.86; in [2], 1.08; in test [3] it was 1.8; in test [4], -0.198; in [5] it was -0.243; in test [6], 1.12. Besides, the z-score is 0.607 (inactive) in [7], -0.156 in test [8], -0.178 in test [9] and -1.38 (inactive) in test [10].

As for `COC(=O)[C@]1(Cc2ccccc2CN=[N+]=[N-])N=C(c2ccc(OCCCO)cc2)O[C@@H]1c1ccccc1CN=[N+]=[N-]`, the z-score in test [1] is -3.46; in test [2], 0.766; in test [3], -4.79; in test [4] it was -3.67; in test [5], -4.08; in test [6] it was 0.344. The z-score in test [7] was 0.24 (inactive); in test [8] it was -1.07; in [9], -2.47; in test [10] it was -3.05 (inactive).

Consider `CCN(CC)c1ccc(N2CC=CC34O[C@@H]5/C=C\CCCOC(=O)C5[C@H]3C(=O)N(CCCCCCO)[C@@H]4C2=O)cc1` (stereo not given in full), for which the z-score in test [1] is 0.626; in test [2], 0.554; in test [3], 1.24; in test [4], 0.0885; in test [5], 0.0026; in test [6] it was 1.09. Further, the z-score in test [7] was 0.587 (inactive); in [8], -0.25; in [9], 0.0342; in test [10], 0.0444 (inactive).

As for `COC(=O)C(CC#Cc1ccc2c(c1)[C@]1(C(=O)N2)[C@H](c2ccc(OCCO)cc2)N2[C@H](c3ccccc3)[C@H](c3ccccc3)OC(=O)[C@H]2[C@@H]1C(=O)O)C(=O)OC`, the z-score in test [1] is 1.88; in [2], -0.0521; in [3], 1.45; in test [4], 0.47; in [5] it was -0.247; in test [6], -0.0694. Also, the z-score is 0.222 (inactive) in test [7], -0.336 in test [8], 0.132 in test [9] and 0.179 (inactive) in [10].

On to `O=C1O[C@H](c2ccccc2)[C@H](c2ccccc2)N2[C@H]1[C@@H](C(=O)N1CCCCCCC1)[C@]1(C(=O)Nc3ccc(C#CCCO)cc31)[C@H]2c1ccc(OCCO)cc1`, for which the z-score is -0.84 in test [1]; 0.162 in [2]; 0.409 in test [3]; -0.276 in test [4]; -0.105 in [5]; -0.0749 in test [6]. Also, the z-score was -0.962 (inactive) in test [7], -0.737 in test [8], -0.919 in test [9] and 1.93 (inactive) in [10].

As for `CC(C)CCC[C@@H](C)[C@H]1CC[C@@]2(C)C3=C(CC[C@]12C)[C@@]1(C)CC[C@H](OC(=O)c2ccc(N)cc2)C(C)(C)C1CC3` (stereo not given in full), the z-score in test [1] is 1.22; in [2], 0.187; in [3], 1.06; in [4], -0.169; in test [5], 0.814; in [6] it was 0.703. Further, the z-score in test [7] is 0.335 (inactive); in test [8], -0.064; in [9] it was -0.0494; in [10], -0.16 (inactive).

As to `CC1CC/C=C\[C@H]2OC34C=CCN(Cc5ccccc5)C(=O)[C@H]3N(CCO)C(=O)[C@@H]4C2C(=O)O1` (stereo not given in full), the z-score in test [1] is -0.106; in test [2], 1.1; in [3], 0.337; in [4], 1.47; in [5] it was -0.105; in test [6] it was 0.0673. Also, the z-score is 0.488 (inactive) in [7], -0.657 in test [8], 2.1 in test [9] and -0.783 (inactive) in [10].

As for `COC(=O)C(CC#Cc1ccc2c(c1)[C@]1(C(=O)N2)[C@H](c2ccc(O)cc2)N2[C@H](c3ccccc3)[C@H](c3ccccc3)OC(=O)[C@H]2[C@@H]1C(=O)O)C(=O)OC`, the z-score in [1] was 0.391; in test [2], -0.987; in test [3], 0.0171; in test [4] it was 0.226; in [5], -0.892; in test [6] it was -0.141. Further, the z-score in test [7] is -0.687 (inactive); in test [8], 0.491; in [9] it was 0.412; in test [10] it was -0.279 (inactive).

As to `CC(C)[Si](C#C[Si](C(C)C)(C(C)C)C(C)C)(O[C@H](C)c1cn(Cc2cccc(Cl)c2)nn1)C(C)C`, the z-score in test [1] was 1.85; in test [2], -0.667; in [3], 1.12; in test [4] it was 0.673; in test [5], 0.133; in [6] it was 1.37. For the same molecule, the z-score in test [7] was 0.159 (inactive); in test [8], -0.0288; in test [9] it was 0.238; in [10], 1.15 (inactive).

For `O=C1O[C@H](c2ccccc2)[C@H](c2ccccc2)N2[C@H]1[C@@H](C(=O)N1CCN(c3ncccn3)CC1)[C@]1(C(=O)Nc3ccc(C#CCCO)cc31)[C@H]2c1ccccc1OCCO`, the z-score was 1.09 in test [1]; 0.569 in test [2]; 0.313 in [3]; -0.445 in test [4]; -2.95 in test [5]; 0.308 in test [6]. Moreover, the z-score in test [7] was 0.488 (inactive); in test [8], -0.794; in test [9], -0.0117; in test [10], 1.92 (inactive).

In the case of `C=CCC(OC(C)=O)[C@@H]1[C@@H](N(Cc2ccc(-c3cccc(C(F)(F)F)c3)o2)C(=O)c2cccc3ccccc23)c2cc(OCCCO)ccc2N1C(=O)c1ccc(-c2ccccc2)cc1` (stereo not given in full), the z-score in [1] was 0.558; in [2], 0.865; in test [3], -0.382; in [4], -1.04; in test [5], -1.23; in [6], 2.41. The z-score in test [7] is -2.44 (inactive); in test [8], 0.00531; in [9] it was 0.988; in [10] it was -0.93 (inactive).

`C=CC[C@]1(C(=O)N2CCOCC2)N=C(c2ccc(OCCCO)cc2)O[C@H]1c1ccccc1CN=[N+]=[N-]`: the z-score in test [1] is 0.762; in [2], 0.399; in [3], 1.65; in test [4], -0.0728; in test [5], -1.62; in [6], 1.48. In addition, the z-score in test [7] was 0.114 (inactive); in [8], -0.977; in test [9] it was -0.508; in [10] it was -0.119 (inactive).

`C=C(CCCC)/C(=C/C[C@@H](OC(=O)c1ccncc1)c1ccccc1OCCO)c1cc(C(=O)OC)ccc1OC`: the z-score is 0.0198 in test [1]; 0.725 in [2]; 0.949 in [3]; -3.26 in test [4]; -3.93 in test [5]; 2.84 in [6]. Further, the z-score in [7] was -0.188 (inactive); in test [8], -0.497; in test [9] it was -1.14; in test [10], 0.17 (inactive).

For the molecule `COC(=O)[C@@]1(Cc2ccc(F)cc2)[C@H]2c3cc(C(=O)N4CCCC4)n(Cc4ccccc4)c3C[C@H]2CN1C(=O)c1ccccc1`, the z-score is -0.858 in test [1]; -0.273 in test [2]; -0.579 in test [3]; -2.1 in test [4]; -4.11 in test [5]; 0.49 in test [6]. Moreover, the z-score in test [7] is -0.76 (inactive); in [8], -0.104; in test [9], -0.759; in test [10] it was 0.0314 (inactive).

`O=C1O[C@@H](c2ccccc2)[C@@H](c2ccccc2)N2[C@@H](c3ccc(O)cc3)[C@]3(C(=O)Nc4ccc(C#CC5=CCCCC5)cc43)[C@@H](C(=O)Nc3nc4ccccc4s3)[C@H]12`: the z-score in test [1] was 0.583; in [2], -0.0897; in [3] it was 1.46; in [4] it was -0.575; in [5], -1.81; in [6] it was -2.6. For the same molecule, the z-score was 0.03 (inactive) in [7], -0.745 in [8], -1.02 in test [9] and -0.361 (inactive) in [10].
